Several values for one entry are separate records, joined by “and”; a condition that tells them apart may be missing. Equal values may be shown once. The campaign covered roughly 5,500 compounds. About 2,000 (36%) were called active. Inconclusive results (about 18%) are left out. Cut-off read from the data, not from the text of the source: active = normalized growth mostly below about 0.91 (no sharp cut-off); inconclusive = no clear call, values can overlap the other calls; inactive = mostly above about 0.92. The list shows a part of the results.
Assay: chemical genetic growth profiling, strain panel (AID 1159580);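 note: tested at 20 µM; growth read once vehicle control cultures reached saturation at 30 °C; 1 = growth at the plate median or of vehicle wells; lower values mean less growth of the strain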
Settings: S. cerevisiae deletion strains, growth OD

Measured: normalized growth

OC[C@H]1O[C@@](CO)(O[C@@H]2O[C@H](CO)[C@@H](O)[C@H](O)[C@H]2O)[C@@H](O[C@@H]2O[C@H](CO)[C@@H](O)[C@H](O)[C@H]2O)[C@@H]1O
inactive: locus YAL013W, strain DEP1, active compounds read low 1.02 | locus YAL021C, strain ccr4, active compounds read low 1.01 | locus YAL026C, strain drs2, active compounds read low 1.02 | locus YAL030W, strain snc1, active compounds read low 1.02 | locus YBL061C, strain skt5, active compounds read low 1.02 | locus YBR009C, strain hhf1, active compounds read low 1.02 | locus YBR021W, strain FUR4, active compounds read low 1.01 | locus YBR023C, strain chs3, active compounds read low 1.02 | locus YBR171W, strain sec66, active compounds read low 1.03 | locus YBR229C, strain ROT2, active compounds read low 1.01 | locus YBR231C, strain swc5, active compounds read low 1.02 | locus YBR279W, strain paf1, active compounds read low 1.02 | locus YCL011C, strain gbp2, active compounds read low 1.02 | locus YCL016C, strain dcc1, active compounds read low 1.02 | locus YCL029C, strain bik1, active compounds read low 1.05 | locus YCL061C, strain MRC1, active compounds read low 1.01 | locus YCL069W, strain vba3, active compounds read low 1.01 | locus YCR088W, strain abp1, active compounds read low 1.01 | locus YDL005C, strain med2, active compounds read low 1.02 | locus YDL035C, strain GPR1, active compounds read low 1.04 | locus YDL040C, strain nat1, active compounds read low 1.01 | locus YDL074C, strain BRE1, active compounds read low 1.09 | locus YDL101C, strain DUN1, active compounds read low 1.02 | locus YDL134C, strain PPH21, active compounds read low 1.05 | locus YDL185W, strain tfp1, active compounds read low 1.01 | locus YDL192W, strain arf1, active compounds read low 1.04 | locus YDR001C, strain nth1, active compounds read low 1.02 | locus YDR069C, strain doa4, active compounds read low 1.04 | locus YDR101C, strain arx1, active compounds read low 1.01 | locus YDR137W, strain rgp1, active compounds read low 1.02 | locus YDR159W, strain sac3, active compounds read low 1.02 | locus YDR162C, strain NBP2, active compounds read low 1.07 | locus YDR195W, strain ref2 1.01 | locus YDR297W, strain sur2, active compounds read low 1.02 | locus YDR318W, strain mcm21, active compounds read low 1.06 | locus YDR334W, strain swr1, active compounds read low 1.02 | locus YDR335W, strain msn5, active compounds read low 1.02 | locus YDR388W, active compounds read low 1.01 | locus YDR392W, strain spt3, active compounds read low 0.969 | locus YDR502C, strain sam2, active compounds read low 1.05 | locus YEL003W, strain gim4, active compounds read low 1.03 | locus YEL037C, strain rad23, active compounds read low 1.02 | locus YEL061C, strain CIN8 (second series), active compounds read low 1.02 | locus YEL061C, strain CIN8, active compounds read low 1.01 | locus YER015W, strain faa2, active compounds read low 1.02 | locus YER016W, strain bim1, active compounds read low 1.02 | locus YER110C, active compounds read low 1.01 | locus YER111C, strain swi4, active compounds read low 1.02 | locus YER155C, strain BEM2 (second series), active compounds read low 1.03 | locus YER155C, strain BEM2, active compounds read low 1.02 | locus YER167W, strain BCK2, active compounds read low 1.01 | locus YFR010W, strain ubp6, active compounds read low 1.02 | locus YGL078C, strain dbp3, active compounds read low 1.04 | locus YGL086W, strain mad1, active compounds read low 1.03 | locus YGL167C, strain pmr1, active compounds read low 1.02 | locus YGL173C, strain kem1, active compounds read low 1.03 | locus YGL227W, strain vid30, active compounds read low 1.02 | locus YGL240W, strain doc1, active compounds read low 1.02 | locus YGL248W, strain PDE1, active compounds read low 1.05 | locus YGL253W, strain hxk2, active compounds read low 1.02 | locus YGR078C, strain PAC10, active compounds read low 1.04 | locus YGR135W, strain pre9, active compounds read low 1.04 | locus YGR252W, strain gcn5, active compounds read low 1.09 | locus YHR013C, strain ard1, active compounds read low 1.03 | locus YHR027C, strain rpn1, active compounds read low 1.02 | locus YHR030C, strain SLT2, active compounds read low 1.01 | locus YHR079C, strain IRE1 (second series), active compounds read low 1.01 | locus YHR079C, strain IRE1, active compounds read low 1.02 | locus YHR094C, strain hxt1, active compounds read low 1 | locus YHR129C, strain ARP1, active compounds read low 1.02 | locus YHR142W, strain chs7, active compounds read low 1.01 | locus YHR200W, strain rpn10, active compounds read low 1.03 | locus YIL066C, strain RNR3, active compounds read low 1.03 | locus YIL073C, strain SPO22, active compounds read low 1.05 | locus YIL125W, strain kgd1, active compounds read low 1.02 | locus YIR030C, strain dcg1, active compounds read low 1.01 | locus YJL092W, strain hpr5, active compounds read low 1.02 | locus YJL095W, strain BCK1 (second series), active compounds read low 1.02 | locus YJL095W, strain BCK1, active compounds read low 1.08 and 1 | locus YJL115W, strain asf1, active compounds read low 1.02 | locus YJL129C, strain trk1, active compounds read low 1.01 | locus YJL134W, strain LCB3, active compounds read low 1.01 | locus YJL154C, strain vps35, active compounds read low 1.01 | locus YJL164C, strain tpk1, active compounds read low 1 | locus YJL166W, strain qcr8, active compounds read low 1.02 | locus YJL168C, strain set2, active compounds read low 1.02 | locus YJL187C, strain SWE1 (second series), active compounds read low 1.05 | locus YJL187C, strain SWE1, active compounds read low 1.02

From PubChem BioAssay AID1159580 (chemical genetic matrix, 2015)
